{"source": "PubChem BioAssay AID1458", "about": "(National Center for Advancing Translational Sciences (NCATS), 2008)", "note": "Among all 210,000 compounds or so, about 5,900 (2.8%) were called active. Not shown: some 5% with an inconclusive outcome. For the sample, actives were picked, then their nearest neighbours and some compounds at random. Unmarked numbers belong to inactive results. Calls come from the whole dose curve; as a rule, active = well fitted activation curve with a large enough effect; inconclusive = small, poorly fitted or top-dose-only effect; inactive = no such curve, though single readings can be large or run the other way. Potency is the fitted concentration of half-maximal effect.", "data": [{"experiment": "qHTS Assay for Enhancers of SMN2 Splice Variant Expression; note: nearly all actives have a fitted effect of over 55% in size; for activity change, positive = activation: % of control where 0% means no effect", "settings": "HEK293 SMN2-luciferase splicing reporter, luminescence, 30-36 h; series mostly up to 46.1 µM; activity change, positive = activation: at the top concentration", "how_it_was_run": "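HEK293 cells carry an SMN2 […]–luciferase reporter in which exon 7 inclusion puts luciferase in frame. Cells were plated 10-12 h before compound addition, then incubated 30-36 h at 37C. ONE-Glo luminescence was read; sodium butyrate at 4.5 mM final served as control.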", "units": {"activity change, positive = activation": "%"}, "values": [{"smiles": "COc1ccccc1-c1nc(SC)n[nH]1", "activity change, positive = activation": 12.2}, {"smiles": "CCCOc1ccccc1-c1nc(SCCC(=O)O)n[nH]1", "Potency": "7.08 µM (active)"}, {"smiles": "CCC1CCCCN1Cc1c(O)ccc2c(=O)c(Oc3ccccc3Cl)c(C(F)(F)F)oc12", "note": "(stereo unspecified)", "activity change, positive = activation": -6.73}, {"smiles": "CC1CCN(c2nc3ccc(C(=O)N4CCN(c5ccccc5)CC4)cc3s2)CC1", "activity change, positive = activation": -60.9}, {"smiles": "COCCn1c(CCC(=O)Nc2cc(C)ccc2C)nc2cccnc21", "activity change, positive = activation": 7.93}, {"smiles": "CCc1ccc(NC(=O)c2sc3nc4c(cc3c2N)CN(CC)CC4)cc1", "activity change, positive = activation": -16.2}, {"smiles": "O=C(Nc1cccc(-c2nnc(-c3ccccc3)o2)c1)C1CCCO1", "note": "(stereo unspecified)", "activity change, positive = activation": 29.6}, {"smiles": "C=CC(C1=CC(=O)C=CC1=O)c1ccc(O)cc1", "note": "(stereo unspecified)", "activity change, positive = activation": 3.3}, {"smiles": "O=C(c1ccccc1F)N1CCC(c2nc3c(nnn3Cc3cccc(F)c3)c(=O)[nH]2)CC1", "activity change, positive = activation": 3.36}, {"smiles": "Cc1ccccc1CSCC(=O)NC(=O)NC(C)(C)C", "activity change, positive = activation": 10.4}, {"smiles": "Cc1ccc(CN2COc3cc(C)c4c(oc(=O)c5ccccc54)c3C2)cc1", "activity change, positive = activation": -3.2}, {"smiles": "CC(=O)c1nn(-c2cccc(Br)c2)cc1C(=O)c1cccc2ccccc12", "activity change, positive = activation": -21.6}, {"smiles": "CC1CCCN(c2ccc(C(=O)NCCc3ccccc3)cn2)C1", "note": "(stereo unspecified)", "Potency": "11.2 µM (active)"}, {"smiles": "O=C(C1CC1)N1CCc2cc(Br)cc(S(=O)(=O)N3CCN(c4ccccc4F)CC3)c21", "activity change, positive = activation": -0.303}, {"smiles": "Cc1ccc(S(=O)(=O)c2nc(-c3ccco3)oc2SCC(=O)Nc2ccc(F)cc2)cc1", "activity change, positive = activation": -0.512}, {"smiles": "Cc1cc2c(cc1C)C(c1cccc(OC(C)C)c1)CC(=O)N2", "note": "(stereo unspecified)", "activity change, positive = activation": 5.65}, {"smiles": "O=C(Nc1nnc(CCc2ccccc2)s1)C1CCCO1", "note": "(stereo unspecified)", "activity change, positive = activation": 49.4}, {"smiles": "Cc1n[nH]c(=S)n1/N=C/c1ccc(Br)o1", "activity change, positive = activation": 2.13}, {"smiles": "Oc1ccccc1-c1nc(/C=C/c2ccc(F)cc2)no1", "activity change, positive = activation": 3.13}, {"smiles": "Cc1ccc(/C=N\\n2c(-c3ccccc3)n[nH]c2=S)s1", "activity change, positive = activation": 8.49}, {"smiles": "COc1ccc(N2CCN(C(=O)CSc3nc4cc(OC)c(OC)cc4cc3C#N)CC2)cc1", "activity change, positive = activation": -2.77}, {"smiles": "CC(C)(C)NC(=O)CSC(=Nc1ccccc1F)NC#N", "Potency": "20 µM (active)"}, {"smiles": "COc1ccccc1-c1nnc(SCC(=O)Nc2cc(C)on2)o1", "activity change, positive = activation": -3.86}, {"smiles": "COc1ccc(C2COC(=O)C2=N)c(NC(=O)c2ccccc2)c1", "note": "(stereo unspecified)", "activity change, positive = activation": 9.6}, {"smiles": "CCOc1ccc2c(c1)C(c1ccc(C)cc1)=NNC(c1ccc(C)cc1)=N2", "Potency": "12.6 µM (active)"}, {"smiles": "NC(=O)CSc1nc2c(oc3ccccc32)c(=O)n1Cc1ccccc1", "activity change, positive = activation": -5.05}, {"smiles": "CSc1ncc(Cl)c(C(=O)Nc2ccc(S(=O)(=O)N3CCCC(C)C3)cc2)n1", "note": "(stereo unspecified)", "activity change, positive = activation": -9.9}, {"smiles": "COc1ccccc1-c1cc2nc(C)c(CCC(=O)O)c(C)n2n1", "activity change, positive = activation": -22}, {"smiles": "COc1ccc(C(CC(=O)O)NC(=O)Cc2ccccc2)cc1", "note": "(stereo unspecified)", "activity change, positive = activation": 20.8}, {"smiles": "Cc1ccc2cc3cc(C(=O)N4CCCCCC4)oc3nc2c1", "Potency": "5.01 µM (active)"}, {"smiles": "CCCCOc1ccc(CN2C(=O)C(=O)c3cc(Br)cc(C)c32)cc1OC", "activity change, positive = activation": -33.5}, {"smiles": "CCOc1ccc(-c2cc3nc(C4CCN(C(=O)OC(C)(C)C)CC4)c(C(=O)Nc4ccc(C(=O)OC)cc4)cn3n2)cc1", "activity change, positive = activation": -1.9}, {"smiles": "COc1ccc(-c2cn3cccnc3n2)cc1", "Potency": "12.6 µM (active)"}, {"smiles": "COc1ccc(C(=O)Nc2ccc(F)cc2F)cc1", "Potency": "10 µM (active)"}, {"smiles": "C/C(=N\\Nc1ncc(Cl)cc1Cl)c1ccc(S(=O)(=O)NCc2ccco2)cc1", "Potency": "12.6 µM (active)"}, {"smiles": "Cc1ccc(NC(=O)CN2CCC(C(N)=O)CC2)cc1[N+](=O)[O-]", "activity change, positive = activation": 8.3}, {"smiles": "Cc1cc2nn(-c3ccc(Cl)cc3)nc2cc1NC(=O)C(C)C", "activity change, positive = activation": -8.91}, {"smiles": "COc1ccc(/C=C/C(=O)Nc2cccnc2)cc1OC", "activity change, positive = activation": 14.8}, {"smiles": "c1ccc(CSc2nnc(-c3ccco3)n2Cc2ccccc2)cc1", "Potency": "22.4 µM (active)"}, {"smiles": "COc1ccc(C2=CC(c3ccccc3Cl)n3nc(-c4ccc(Cl)cc4)nc3N2)cc1", "note": "(stereo unspecified)", "activity change, positive = activation": -13}, {"smiles": "Cc1cccc(N2CCN(C(=O)c3ccc4c(c3)CCN4S(=O)(=O)c3ccccc3)CC2)c1C", "activity change, positive = activation": -31.7}, {"smiles": "Cc1ccc(-n2nc3cc(C)c(NC(=O)c4cccnc4)cc3n2)cc1", "activity change, positive = activation": -15.4}, {"smiles": "COc1ccc(Cn2c(=O)n(-c3ccccc3C)c(=O)c3c4c(sc32)CN(C(C)=O)CC4)cc1", "activity change, positive = activation": 8.31}, {"smiles": "COc1ccccc1-c1cc2nc(C)c(CCC(=O)NC3CCCCC3)c(C)n2n1", "activity change, positive = activation": -6.73}, {"smiles": "CC(=O)Nc1ccc(-c2csc(NC(=O)Nc3ccccc3)n2)cc1", "activity change, positive = activation": -80.3}, {"smiles": "O=c1oc2ccccc2cc1-c1csc(Nc2ccc(O)cc2)n1", "Potency": "11.2 µM (active)"}, {"smiles": "Cc1ccccc1C(=O)Nc1sc2c(c1C(=O)N1CCC(C)CC1)CCCC2", "activity change, positive = activation": -1.84}, {"smiles": "CC(C)CC(=O)NC(=S)Nc1cc(C(=O)O)ccc1Cl", "activity change, positive = activation": 22.3}, {"smiles": "COc1ccccc1Nc1c2c(nc3ccc(NC(=O)/C=C/c4cc(OC)c(OC)c(OC)c4)cc13)CCCC2", "activity change, positive = activation": -99.9}, {"smiles": "COc1ccc(NS(=O)(=O)c2ccc(NC(=S)NC(=O)CC(C)C)cc2)cc1", "activity change, positive = activation": 2.37}, {"smiles": "O=C(O)c1ccc(COCC(F)(F)F)cc1", "activity change, positive = activation": -1.27}]}]}
